Data as given in PubChem BioAssay (EPA / NIEHS).
Inconclusive results are not listed. Active and inactive are the calls of the source. The calls were made as follows, unless noted: active = hit-call score of the fitted dose curve at least 0.9, where 1 is the maximum; inactive = score below 0.9.

Tests used:
[1] = read-out: Interleukin-1 alpha (IL1a), IL1A (gene 3552); test: BSK_LPS_IL1a: BioMAP Diversity Plus: LPS Assay for Interleukin-1 alpha (IL1a) Biomarker Activity (AID 2283080); settings: primary human HUVEC with PBMC; actives raise or lower the signal
Summary of the method: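 Measured: IL-1 alpha via ELISA at 24 h in LPS-activated human umbilical vein endothelium–PBMC co-culture. Baseline: DMSO, bidirectional fitting.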

[2] = read-out: Monocyte Chemoattractant Protein-1 (MCP1), CCL2 (gene 6347); test: BSK_LPS_MCP1: BioMAP Diversity Plus: LPS Assay for Monocyte Chemoattractant Protein-1 (MCP1) Biomarker Activity (AID 2283081); settings: primary human HUVEC with PBMC; actives raise or lower the signal;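 as to AC50: secreted MCP-1 protein quantified by ELISA in culture supernatant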
Summary of the method: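 LPS-stimulated HUVEC/PBMC co-culture; chemical, 24 h; MCP-1 by ELISA; bidirectional fit vs DMSO; cytotoxicity via SRB (0.1% stain, 10% TCA fix, 560 nm) in parallel wells.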

[3] = BSK_LPS_PGE2: BioMAP Diversity Plus: LPS Assay for Prostaglandin E2 (PGE2) Biomarker Activity (AID 2283082); settings: primary human HUVEC with PBMC; actives raise or lower the signal;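 as to AC50: secreted prostaglandin E2 measured by ELISA in LPS-stimulated co-culture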
Summary of the method: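 Primary human endothelial cells and blood mononuclear cells, co-cultured with LPS, receive test chemical; PGE2 ELISA follows at 24 h, with SRB-stained parallel cultures flagging cytotoxicity.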

[4] = read-out: Macrophage colony-stimulating factor (MCSF), CSF1 (gene 1435); test: BSK_LPS_MCSF: BioMAP Diversity Plus: LPS Assay for Macrophage colony-stimulating factor (MCSF) Biomarker Activity (AID 2283083); settings: primary human HUVEC with PBMC; actives raise or lower the signal
Summary of the method: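 Compound is added to a human vascular primary co-culture of umbilical vein endothelium and blood mononuclear cells. After 24 h, M-CSF is quantified by ELISA. Signal changes are fitted in both directions against DMSO.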

[5] = read-out: Tissue Factor, F3 (gene 2152); test: BSK_LPS_TissueFactor: BioMAP Diversity Plus: LPS Assay for Tissue Factor Biomarker Activity (AID 2283084); settings: primary human HUVEC with PBMC; actives raise or lower the signal
Summary of the method: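 In this co-culture system of umbilical vein endothelium with PBMC, stimulated with LPS, cell-surface CD142 is detected by ELISA at 24 h. Endpoint values derive from bidirectional fitting, DMSO serving as baseline.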

[6] = read-out: Tumor necrosis factor (Homo sapiens) (UniProt P01375); test: BSK_LPS_TNFa: BioMAP Diversity Plus: LPS Assay for Tumour Necrosis Factor alpha (TNFa) Biomarker Activity (AID 2283085); settings: primary human HUVEC with PBMC; actives raise or lower the signal;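 as to AC50: TNFa protein level quantified by ELISA in the co-culture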
Summary of the method: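 ELISA-based TNFa endpoint in a human endothelial–PBMC co-culture sampled 24 h post-exposure. Curves were fitted in both directions using DMSO as baseline of activity.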

CD38, CD38 (gene 952) = test: BSK_SAg_CD38: BioMAP Diversity Plus: SAg Assay for CD38 Biomarker Activity (AID 2283087); settings: primary human HUVEC with PBMC; actives raise or lower the signal
Summary of the method: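 Measures CD38 on a human endothelial/PBMC co-culture driven by SEB and TSST-1, 24 h after compound exposure, using ELISA with fluorescence detection; DMSO defines baseline for bidirectional curve fitting.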

CD69, CD69 (gene 969) = test: BSK_SAg_CD69: BioMAP Diversity Plus: SAg Assay for CD69 Biomarker Activity (AID 2283089); settings: primary human HUVEC with PBMC; actives raise or lower the signal;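 as to AC50: cell surface CD69 protein quantified by ELISA with fluorescence detection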
Summary of the method: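 Primary human vascular co-culture (umbilical vein endothelium with peripheral blood mononuclear cells) exposed to test chemical for 24 h. CD69 levels quantified by fluorescence ELISA; DMSO served as negative control for bidirectional fitting.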

[7] = read-out: Monocyte Chemoattractant Protein-1 (MCP1), CCL2 (gene 6347); test: BSK_SAg_MCP1: BioMAP Diversity Plus: SAg Assay for Monocyte Chemoattractant Protein-1 (MCP1) Biomarker Activity (AID 2283090); settings: primary human HUVEC with PBMC; actives raise or lower the signal
Summary of the method: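 Values derive from bidirectional fitting of ELISA-measured MCP1 against DMSO controls. Readings were taken 24 h after dosing human vascular endothelial cells co-cultured with peripheral blood mononuclear cells under superantigen stimulation.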

[8] = read-out: E-selectin (Homo sapiens) (UniProt P16581); test: BSK_SAg_Eselectin: BioMAP Diversity Plus: SAg Assay for Eselectin Biomarker Activity (AID 2283091); settings: primary human HUVEC with PBMC; actives raise or lower the signal
Summary of the method: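 Primary human endothelial cells and peripheral blood mononuclear cells were co-cultured and exposed to chemical for 24 hours. E-selectin levels were then quantified by ELISA, with bidirectional curve fitting normalised to DMSO controls.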

[9] = read-out: Monokine induced gamma interferon (MIG), CXCL9 (gene 4283); test: BSK_SAg_MIG: BioMAP Diversity Plus: SAg Assay for Monokine induced gamma interferon (MIG) Biomarker Activity (AID 2283092); settings: primary human HUVEC with PBMC; actives raise or lower the signal
Summary of the method: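 Endothelial cells and PBMC were co-cultured, exposed to test chemicals, and sampled 24 h later. MIG was measured by ELISA, and responses were fitted in both directions relative to DMSO.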

[10] = BSK_SAg_PBMCCytotoxicity: PBMC Cytotoxicity Assessment in the BioMAP Diversity Plus: SAg Assay (AID 2283093); settings: primary human HUVEC with PBMC;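 also: fitted both ways against DMSO so a hit may be loss or gain of signal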;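 as to AC50: PBMC superantigen activated with SEB plus TSST-1 one hour after compound addition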
Summary of the method: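 PBMC viability by Alamar Blue reduction, fluorescence read at 546/580 nm after 6 h dye exposure. Cells were dosed 1 h before SEB plus TSST-1 activation (20 ng/mL final each), then held 90 h; endothelial/PBMC human co-culture.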

[11] = read-out: Interleukin-8 (IL8), CXCL8 (gene 3576); test: BSK_SAg_IL8: BioMAP Diversity Plus: SAg Assay for Interleukin-8 (IL8) Biomarker Activity (AID 2283094); settings: primary human HUVEC with PBMC; actives raise or lower the signal
Summary of the method: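 Primary human endothelial cells with PBMC, exposed 24 h; IL-8 determined by ELISA, analysed bidirectionally relative to DMSO.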

[12] = BSK_SAg_Proliferation: Cell Proliferation Assessment in the BioMAP Diversity Plus: SAg Assay (AID 2283095); settings: primary human HUVEC with PBMC;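 also: relative cell number as total protein by SRB absorbance in sub-confluent culture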
Summary of the method: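 A human primary co-culture of umbilical vein endothelium and blood mononuclear cells receives compound; relative cell number is quantified at 96 h by SRB staining and 560 nm absorbance, with DMSO-referenced bidirectional curve fitting.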

[13] = BSK_SAg_SRB: Viability Assessment in the BioMAP Diversity Plus: SAg Assay (AID 2283096); settings: primary human HUVEC with PBMC;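 also: cells read one day after compound addition; hits may be either gain or loss of signal compared with DMSO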
Summary of the method: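 Compounds were added to a human vascular co-culture of umbilical vein endothelium and PBMC. After 24 h, parallel cultures were fixed with 10% TCA, stained with 0.1% sulforhodamine B and read at 560 nm. Gain or loss of signal was fitted relative to DMSO.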

CD40, CD40 (gene 958) = test: BSK_SAg_CD40: BioMAP Diversity Plus: SAg Assay for CD40 Biomarker Activity (AID 2283088); settings: primary human HUVEC with PBMC; actives raise or lower the signal
Summary of the method: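 Fluorescence ELISA read-out of CD40 from umbilical vein endothelium plus peripheral blood mononuclear cells, sampled 24 h after dosing. Values come from bidirectional curve fitting with DMSO as baseline.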

[14] = biological target: human CYP19A1, CYP19A1 (gene 1588) (UniProt P11511); test: NVS_ADME_hCYP19A1: NovaScreen (NVS) CYP450-related Enzyme Activity (ADME) Assay for human CYP19A1 (AID 2283098; active = hit-call score of the fitted dose curve at least 0.9, where 1 is the maximum)
human CYP19A1, CYP19A1 (gene 1588), sequence (P11511 whole entry, looked up): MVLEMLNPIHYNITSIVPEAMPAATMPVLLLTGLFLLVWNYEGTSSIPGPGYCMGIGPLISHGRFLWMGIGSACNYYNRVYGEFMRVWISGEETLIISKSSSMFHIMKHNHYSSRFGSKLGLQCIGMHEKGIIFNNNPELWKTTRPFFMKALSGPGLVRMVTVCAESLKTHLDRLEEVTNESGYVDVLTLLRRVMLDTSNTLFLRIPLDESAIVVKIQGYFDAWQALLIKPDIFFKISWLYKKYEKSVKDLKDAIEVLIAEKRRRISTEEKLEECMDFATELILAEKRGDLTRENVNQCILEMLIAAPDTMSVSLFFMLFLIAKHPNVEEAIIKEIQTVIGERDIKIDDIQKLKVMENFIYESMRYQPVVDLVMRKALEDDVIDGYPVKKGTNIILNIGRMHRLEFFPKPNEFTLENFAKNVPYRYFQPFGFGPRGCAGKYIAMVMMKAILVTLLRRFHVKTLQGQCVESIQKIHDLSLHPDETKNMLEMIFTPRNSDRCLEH
Summary of the method: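 Fluorescence intensity read-out; activity taken as signal loss relative to acetonitrile vehicle. Extracted enzyme, specific substrate, no cells, 0.5 h exposure. Duplicate single-point screen at 10 uM, then concentration–response follow-up for actives.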

[15] = biological target: human CYP2A6, CYP2A6 (gene 1548) (UniProt P11509); test: NVS_ADME_hCYP2A6: NovaScreen (NVS) CYP450-related Enzyme Activity (ADME) Assay for human CYP2A6 (AID 2283099; active = hit-call score of the fitted dose curve at least 0.9, where 1 is the maximum)
human CYP2A6, CYP2A6 (gene 1548), sequence (P11509 whole entry, looked up): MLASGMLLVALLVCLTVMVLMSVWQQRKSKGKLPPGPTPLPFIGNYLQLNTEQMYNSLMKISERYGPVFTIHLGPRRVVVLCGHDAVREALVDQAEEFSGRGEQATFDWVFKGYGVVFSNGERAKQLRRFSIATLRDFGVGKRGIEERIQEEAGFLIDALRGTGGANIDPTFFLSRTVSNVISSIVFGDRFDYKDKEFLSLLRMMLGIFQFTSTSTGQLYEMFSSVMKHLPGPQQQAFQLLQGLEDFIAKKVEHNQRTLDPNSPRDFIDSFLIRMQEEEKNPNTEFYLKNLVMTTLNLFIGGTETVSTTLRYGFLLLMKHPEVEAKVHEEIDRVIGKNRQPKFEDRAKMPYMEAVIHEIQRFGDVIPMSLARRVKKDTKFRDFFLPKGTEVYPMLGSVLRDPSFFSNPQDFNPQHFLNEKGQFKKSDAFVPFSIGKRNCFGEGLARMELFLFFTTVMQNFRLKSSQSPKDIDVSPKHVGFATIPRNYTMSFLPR
Summary of the method: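 Recombinant human CYP2A6 from insect cells was incubated with chemical for 0.5 h and activity read by fluorescence. Single-concentration duplicates at 10 uM preceded concentration-response testing to 20 uM, with activity referenced to acetonitrile.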

[16] = read-out: Vascular cell adhesion molecule 1 (VCAM1), VCAM1 (gene 7412); test: BSK_LPS_VCAM1: BioMAP Diversity Plus: LPS Assay for Vascular cell adhesion molecule 1 (VCAM1) Biomarker Activity (AID 2283086); settings: primary human HUVEC with PBMC; actives raise or lower the signal
Summary of the method: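 Measured by ELISA: VCAM-1 in LPS-activated HUVEC/PBMC co-cultures 24 h after treatment. Values reflect bidirectional fitting with DMSO as baseline.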

Measured: AC50

Tumor necrosis factor (Homo sapiens), sequence (P01375 whole entry, looked up): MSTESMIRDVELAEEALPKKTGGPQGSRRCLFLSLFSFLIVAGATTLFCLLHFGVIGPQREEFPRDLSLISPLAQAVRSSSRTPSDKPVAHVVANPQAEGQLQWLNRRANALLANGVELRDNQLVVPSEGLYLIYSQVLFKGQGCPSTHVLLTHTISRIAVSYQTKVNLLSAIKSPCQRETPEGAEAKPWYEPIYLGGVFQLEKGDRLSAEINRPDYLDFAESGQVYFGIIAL
E-selectin (Homo sapiens), sequence (P16581 whole entry, looked up): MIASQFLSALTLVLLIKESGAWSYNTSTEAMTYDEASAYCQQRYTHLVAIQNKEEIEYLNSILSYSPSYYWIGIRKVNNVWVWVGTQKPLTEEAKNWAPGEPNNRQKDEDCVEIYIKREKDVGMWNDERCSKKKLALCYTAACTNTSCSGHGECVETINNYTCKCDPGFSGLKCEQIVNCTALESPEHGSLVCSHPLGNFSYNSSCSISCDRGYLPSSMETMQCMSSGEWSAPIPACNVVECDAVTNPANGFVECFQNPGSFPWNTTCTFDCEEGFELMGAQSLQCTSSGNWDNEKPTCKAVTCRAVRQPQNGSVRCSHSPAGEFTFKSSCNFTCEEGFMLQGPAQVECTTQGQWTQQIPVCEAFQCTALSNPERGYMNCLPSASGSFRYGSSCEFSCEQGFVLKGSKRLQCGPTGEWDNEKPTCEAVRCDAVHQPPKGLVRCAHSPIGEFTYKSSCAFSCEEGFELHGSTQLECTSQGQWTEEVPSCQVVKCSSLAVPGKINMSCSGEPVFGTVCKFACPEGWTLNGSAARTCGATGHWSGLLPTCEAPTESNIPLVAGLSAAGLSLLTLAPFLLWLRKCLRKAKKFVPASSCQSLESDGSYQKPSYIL

COP(=O)(OC)SCn1c(=O)oc2cc(Cl)cnc21
inactive: [1] | [2] | [5] | [7] | [9] | [10] | [11]
active: [3] 2.01 µM | [4] 18.3 µM | [6] 0.148 µM | CD38, CD38 (gene 952) 21.4 µM | CD69, CD69 (gene 969) 20 µM | [8] 20 µM | [12] 12.2 µM | [13] 13.4 µM

C=C(C)[C@H]1Cc2c(ccc3c2O[C@@H]2COc4cc(OC)c(OC)cc4[C@@H]2C3=O)O1
inactive: [6] | [10] | [14]
active: [2] 26.8 µM | [3] 0.702 µM | [4] 13.4 µM | [5] 8.75 µM | CD38, CD38 (gene 952) 5.59 µM | CD40, CD40 (gene 958) 7.75 µM | CD69, CD69 (gene 969) 3.97 µM | [7] 16.7 µM | [8] 4.05 µM | [9] 27.2 µM | [11] 1.61 µM | [12] 5.57 µM | [13] 5.52 µM

Nc1c(Cl)cc([N+](=O)[O-])cc1Cl
active: [8] 10.1 µM | [15] 2.05 µM
not listed: [14] | [16]
inactive: all other assays above

Cc1cc(C2CC2)nc(Nc2ccccc2)n1
active: [3] 7.61 µM | [4] 20.3 µM | [16] 15.7 µM | CD69, CD69 (gene 969) 28.2 µM | [8] 34.4 µM | [10] 7.66 µM | [12] 34.3 µM | [13] 15 µM
not listed: CD40, CD40 (gene 958) | [14] | [15]
inactive: all other assays above

CC1(C(=O)Nc2ccc(O)c(Cl)c2Cl)CCCCC1
active: [3] 5.46 µM
not listed: [12] | [14] | [15] | [16]
inactive: all other assays above

CCCCSP(=O)(SCCCC)SCCCC
active: [2] 20 µM | [3] 29.7 µM | [6] 32.5 µM | [16] 31.1 µM | CD38, CD38 (gene 952) 20 µM | CD69, CD69 (gene 969) 31.5 µM | [7] 20 µM | [10] 34.8 µM | [11] 25.9 µM | [12] 36.2 µM | [13] 22.5 µM
inactive: [1] | [4] | [5] | [8] | [9]
